Data on 16 molecules can be found in PubChem BioAssay (NCATS).

Assay [1] relates to ICS. Put plainly: qHTS profiling for inhibitors of Plasmodium falciparum proliferation (AID 504749). To be noted: P. falciparum in erythrocytes, SYBR Green DNA, 72 h; series mostly up to 28.7 µM. An outline of the steps: (§1)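 Quantitative HTS: compounds pinned into medium, infected erythrocytes added (0.3% parasitemia, 2.5% hematocrit), 72 h culture at 37 C under 5% CO2. Saponin/Triton lysis with SYBR Green I, overnight RT, then fluorescence read.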
Background: In qHTS, concentration-response curves come from the screen itself.

Assay [2] concerns N140. The description is as above. Conditions: P. falciparum in erythrocytes, SYBR Green DNA, 72 h; series mostly up to 28.7 µM. The procedure, abridged:
as §1

The subject of assay [3] is P93_24. The description is as above. To be noted: P. falciparum in erythrocytes, SYBR Green DNA, 72 h; series mostly up to 28.7 µM. An outline of the steps: as §1
Assay [4] concerns P94_40. The description is as above. To be noted: P. falciparum in erythrocytes, SYBR Green DNA, 72 h; series mostly up to 28.7 µM. An outline of the steps: as §1
In assay [5] the test system is TAB165. The description is as above. Conditions: P. falciparum in erythrocytes, SYBR Green DNA, 72 h; series mostly up to 28.7 µM. An outline of the steps:
as §1

Assay [6] deals with W2. Described as above. Conditions: P. falciparum in erythrocytes, SYBR Green DNA, 72 h; series mostly up to 28.7 µM. The procedure, abridged:
as §1

Assay [7] concerns KB-3-1. Put plainly: Cytotoxic Profiling of Annotated Libraries Using Quantitative High-Throughput Screening (AID 1296008). For max response: % is set by controls: 0 for no effect and ±100 for the full control effect. Conditions: Five cell lines viability, CellTiter-Glo ATP luminescence, 48-72 h; max response: active compounds read low. An outline of the steps: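 Compounds were pin-transferred onto cells and incubated 48 or 72 hr at 37 degree Celsius, 95% humidity. CellTiter-Glo was added, plates sat 10 min at room temperature, then ATP-coupled luminescence was imaged as the viability read-out.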
For orientation: Cellular ATP, detected with luciferase, serves as a proxy for viable cell number.

In assay [8] the test system is JCK. Put plainly: qHTS profiling for inhibitors of Plasmodium falciparum proliferation (AID 504749). Conditions: P. falciparum in erythrocytes, SYBR Green DNA, 72 h; series mostly up to 28.7 µM. An outline of the steps:
as §1

Assay [9] concerns PAD. The assay is described as above. To be noted: P. falciparum in erythrocytes, SYBR Green DNA, 72 h; series mostly up to 28.7 µM. The procedure, abridged: as §1
The subject of assay [10] is PC15. The description is as above. To be noted: P. falciparum in erythrocytes, SYBR Green DNA, 72 h; series mostly up to 28.7 µM. An outline of the steps:
as §1

The test system of assay [11] is PC26. Described as above. Conditions: P. falciparum in erythrocytes, SYBR Green DNA, 72 h; series mostly up to 28.7 µM. The procedure, abridged:
as §1

For assay [12], the system named is PC49. The assay is described as above. To be noted: P. falciparum in erythrocytes, SYBR Green DNA, 72 h; series mostly up to 28.7 µM. The procedure, abridged: as §1
Assay [13] concerns SC27B. Described as above. To be noted: P. falciparum in erythrocytes, SYBR Green DNA, 72 h; series mostly up to 28.7 µM. An outline of the steps:
as §1

Assay [14] has as its system TAB109. The description is as above. To be noted: P. falciparum in erythrocytes, SYBR Green DNA, 72 h; series mostly up to 28.7 µM. The procedure, abridged:
as §1

In assay [15] the test system is TAB113. The assay is described as above. To be noted: P. falciparum in erythrocytes, SYBR Green DNA, 72 h; series mostly up to 28.7 µM. An outline of the steps:
as §1

“And” between values parts separate entries of the source, which are not always exact repeats. Identical values can stand only once. Results filed as inconclusive are left out. Unmarked numbers belong to inactive results. The source made the active and inactive calls. Calls come from the whole dose curve; as a rule, active = well fitted inhibition curve with a large enough effect; inconclusive = small, poorly fitted or top-dose-only effect; inactive = flat fitted curve, though single readings scatter.
Note: nearly all actives have a fitted effect of over 60% in size.
Potency is the fitted concentration of half-maximal effect.

Turning to `CC(CN(C)C)CN1c2ccccc2Sc2ccc(C(F)(F)F)cc21` (stereo not given), the Potency in [1] was 10 µM (active); in assay [2] it was 11.2 µM (active); in assay [3] it was 10 µM (active); in assay [4], 5.01 µM (active); in [5] it was 12.6 µM (active); in assay [6], 0.426 µM (active). Besides, the max response in assay [7] was -6.33%.
Turning to `O=C(O)CC/C=C\CC[C@@H]1[C@@H](N2CCCCC2)[C@@H](O)C[C@@H]1OCc1ccc(-c2ccccc2)cc1`, the Potency entry in assay [8], in [2], in assay [3], in assay [4], in [9] and in assay [10] was “inactive” throughout. The Potency entry in assay [11], in [12], in assay [13], in [14], in assay [15] and in [5] was “inactive” throughout. The max response in assay [7] was -15.9%.
Take `C/C=C/C=C/C(=O)O`: the Potency result in assay [1], in [8], in [2], in [4], in [9] and in assay [10] was “inactive” each time. Further, the Potency result in assay [11], in [12], in [13], in assay [14], in assay [15] and in assay [5] was “inactive” throughout. In [6], the Potency entry was “inactive”. For the same molecule, the max response in [7] was 5.4%.
In the case of `CC(=O)c1ccc2c(c1)N(CCCN1CCN(CCO)CC1)c1ccccc1S2`, the Potency is 7.94 µM (active) in assay [1]; 8.91 µM (active) in assay [3]; 10 µM (active) in [4]; 11.2 µM (active) in assay [10]; 7.57 µM (active) in assay [11]; 11.2 µM (active) in [12]. The figures for the Potency in assay [14], in assay [5] and in [6] were 7.08 µM (active), 11.2 µM (active) and 5.36 µM (active), respectively. Moreover, the max response in assay [7] was 1.1%.
Consider `Cn1c(O)c(N=NC(N)=S)c2ccccc21`, for which the Potency in assay [1] was 11.2 µM (active). The Potency result in assay [8], in assay [10], in assay [11] and in [12] was “inactive” each time. Besides, the max response in [7] is 8.19%.
As to `CC(C)=CCC/C(C)=C/C=C/C(C)=C/C=C/C(C)=C/C=C/C=C(C)/C=C/C=C(C)/C=C/C=C(\C)CCC=C(C)C`, the Potency in assay [1] was 11.2 µM (active). For the same molecule, the Potency result in assay [8], in [2], in [11], in [14] and in assay [15] was “inactive” in each case. Moreover, the max response in assay [7] is -16.3%.
Regarding `Oc1cccc(O)c1O`, the Potency in [1] was 3.98 µM (active). In addition, the Potency result in [8], in [2], in [12], in assay [13], in assay [14] and in assay [15] was “inactive” throughout. Moreover, the max response in [7] is 0.0163%.
On to `CCCC(CCC)C(=O)OC1C[C@H]2CC[C@@H](C1)[N+]2(C)C` (stereo not given in full), for which the Potency in [1] and in [13] was 12.6 µM (active) throughout. Further, the Potency entry in assay [8] and in [12] was “inactive” each time. In addition, the max response in [7] is 11.2% and 16.2%.
As to `NC(=O)C1c2ccccc2CCc2ccccc21`, the Potency entry in assay [1], in [8], in assay [9], in assay [10], in assay [11] and in assay [12] was “inactive” in each case. In addition, the Potency result in assay [13], in [14], in [15], in [5] and in assay [6] was “inactive” each time. In assay [7], the max response is 5.54%.
Consider `NC(=O)CC[C@@H]1NC(=O)[C@H](Cc2ccccc2)NC(=O)[C@H](Cc2ccc(O)cc2)NC(=O)[C@@H](N)CSSC[C@@H](C(=O)N2CCC[C@H]2C(=O)N[C@@H](CCCN=C(N)N)C(=O)NCC(N)=O)NC(=O)[C@H](CC(N)=O)NC1=O`, for which the Potency in assay [1] is 8.91 µM (active); in assay [6], 8.49 µM (active). In addition, the Potency result in assay [8], in [10], in [12] and in assay [13] was “inactive” throughout. Besides, the max response in assay [7] was 22.3% and -14.9%.
On to `O=C(CCCN1CCN2CCCC2C1)c1ccc(F)cc1` (stereo not given), for which the Potency entry in [1], in assay [8], in [4], in assay [9], in assay [10] and in assay [11] was “inactive” in each case. For the same molecule, the Potency result in assay [12] and in assay [13] was “inactive” each time. In addition, the values for the Potency in assay [2] and in assay [6] were 10 µM (active) and 6.01 µM (active), respectively. Further, the max response in [7] is 3.11%.
For the molecule `O=C(c1cc2ccccc2o1)N1CCN(Cc2ccccc2)CC1`, the Potency entry in [1], in assay [8], in assay [4], in assay [10] and in assay [12] was “inactive” throughout. Further, the Potency in [14] was 8.91 µM (active); in assay [5], 11.2 µM (active). The max response in assay [7] is -3.18%.
As for `[O]=[Bi][O]C(=O)[O][Bi]=[O]`, the Potency entry in assay [8], in assay [2], in assay [3], in [4], in [9] and in assay [10] was “inactive” throughout. The Potency result in [11], in [12], in [13], in assay [14], in assay [15] and in assay [5] was “inactive” in each case. Besides, in assay [6], the Potency result is “inactive”. In addition, the max response in assay [7] was -15.6%.
With `CC1=CC(=C(c2ccc(N)cc2)c2ccc(N)cc2)C=CC1=N`, the Potency was 1.26 µM (active) in [1]; 2.24 µM (active) in [2]; 2.51 µM (active) in assay [3]; 1.41 µM (active) in assay [4]; 2.51 µM (active) in assay [9]; 11.2 µM (active) in assay [10]. In addition, the Potency in [11] is 5.36 µM (active); in assay [13], 3.16 µM (active); in [14], 2.24 µM (active); in [15] it was 1.41 µM (active); in [5] it was 2 µM (active); in [6], 0.536 µM (active). Further, in [7], the Potency is 10.3 µM (active).
In the case of `CN(C)C(=O)CCSC(SCCC(=O)O)c1cccc(/C=C/c2ccc3ccc(Cl)cc3n2)c1` (stereo not given), the Potency was 11.2 µM (active) in [1], 11.2 µM (active) in assay [9] and 7.57 µM (active) in [6]. Also, the Potency result in [8], in [10] and in assay [12] was “inactive” in each case. Also, in assay [7], the max response is -15.2%.
As to `O=C(O)c1cc(N=Nc2ccc(O)c(C(=O)O)c2)ccc1O`, the Potency entry in assay [8], in assay [2], in assay [3], in assay [4], in assay [9] and in assay [10] was “inactive” throughout. Besides, the Potency entry in assay [11], in assay [12], in assay [13], in assay [14], in assay [15] and in [5] was “inactive” throughout. In addition, the max response in assay [7] is -1.02%.
